Laboratory results as given in article PMC5540273 (PLoS ONE, 2017).

Key:
[1] = system: GSK3A
[2] = system: T1, GRK3
T1 construct: gene ADRBK2

[3] = system: INSRR
[4] = system: GRK7
[5] = system: HIPK2
[6] = system: GRK1
[7] = system: GRK4
[8] = system: FLT4
[9] = system: GAK
[10] = system: HIPK4
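Further: kd values determined as follow-up on hits from a single-replicate KINOMEscan panel screen.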

`CCCC(=O)Nc1n[nH]c2ncc(-c3cccc4ccccc34)cc12` [SB-642057] was tested, and the Kd [1] was 360 nM.
Work on `Nc1nccc2scc(-c3ccc4c(c3)CCN4C(=O)Cc3ccccc3)c12` [GSK2576924] yielded a Kd [2] greater than 10000 nM.
`COc1cc2ncn(-c3cc(OCc4ccncc4)c(C(N)=O)s3)c2cc1OC` [GSK336313] gave a Kd [3] greater than 10000 nM.
`O=C(Nc1n[nH]c2nc(-c3ccccc3)c(Cl)cc12)C1CC1` [SB-734909] gave a Kd [2] greater than 10000 nM and a Kd [1] of 390 nM.
`CCn1c(-c2ccoc2)nc2cnccc21` [SB-733887] gave a Kd [4] greater than 10000 nM.
`Nc1n[nH]c2nnc(-c3ccccc3)c(-c3ccccc3)c12` [GW554060] gave a Kd [1] of 300 nM and a Kd [5] of 410 nM.
`OCCCNc1nccc(-c2c(-c3cccc(C(F)(F)F)c3)nn3cc(C(F)(F)F)ccc23)n1` [GW630813] gave a Kd [6] greater than 10000 nM.
Work on `CN1C(=O)C(Nc2cc(Cl)c(O)c(Cl)c2)=C(c2ccc(Cl)cc2)C1=O` [SB-404321] yielded a Kd [7] greater than 10000 nM.
In the case of `COc1ccc(-c2coc3ccc(-c4nnc(SCc5cccc(C#N)c5)o4)cc23)cc1`, the Kd [1] is reported as 150 nM.
With `COc1cc2nccc(Nc3ccc(OCc4ccc(NC(C)=O)cc4)cc3)c2cc1OC.Cl` [GW440135] the Kd [8] was 480 nM.
Compound `O=C(Nc1n[nH]c2nc(-c3ccccc3)c(Br)cc12)C1CC1` [SB-708998] has a Kd [1] of 410 nM.
In the case of `Cc1cccc(-c2cc(-c3c[nH]nc3-c3ccccn3)ccn2)c1` [GW679395], the Kd [9] is reported as 130 nM.
In the case of `Cn1c(=O)c(F)c(Nc2ccc(I)cc2F)c2c(=O)n(OC[C@H](O)CO)cnc21`, the Kd [10] is reported as greater than 10000 nM.
`Cc1nn2c(=O)cc(N3CCOCC3)nc2n1Cc1cccc(Cl)c1Cl` [GSK2342769] gave a Kd [2] greater than 10000 nM.
`CCS(=O)c1ccc(-c2coc3ccc(-c4nnc(C)o4)cc23)cc1` (centres unmarked) gave a Kd [1] of 260 nM.
